PubChem BioAssay (NCI)
This is part of a sample that, as a whole, favours compounds with a hit. Of some 83,000 tested, about 20% had one in any assay.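 Treatment: one concentration, 48 hours, 96-well format. Scoring: percent growth, with anything below 10 considered active.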 A number with no mark means an inactive call.

What follows are compounds tested on HS 578T breast (assay: NCI-60 one-dose screen, 48 h (100 = growth as untreated, 0 = no growth, -100 = all killed)). Conditions: 10 µM unless noted.

| Structure (SMILES) | growth |
| --- | --- |
| O=C(OCC1CCCO1)c1ccc([N+](=O)[O-])cc1 (stereo unspecified) | 96.7% |
| Cc1ccc(NC(=O)c2ccccc2Cl)cc1 | 103% |
| C/C(O)=C(/C=N\C(=S)Nc1ccc(S(=O)(=O)Nc2nccs2)cc1)C(=O)Nc1ccccc1C | 84.1% |
| NC(=S)N/N=C/c1ccc(Cl)cc1 | 112% |
| Oc1ccc(CCC2CCNc3ccccc32)cc1 (stereo unspecified) | 91.8% |
| O=C(NC1CCCCC1)c1ccc(Cl)cc1 | 106% |
| CCOC(=O)CO | 109% |
| CC(c1ccccc1)N(C)C (stereo unspecified) | 153% |
| CC(CCC#N)(CCC#N)C(=O)c1ccccc1 | 97.8% |
| Cc1ccc2nc(-c3ccc(N=Cc4ccccc4O)cc3)sc2c1 | 102% |
| Nc1cc2ccccc2c(O)c1O | 81.7% |
| CCOc1ccccc1NC(=O)CCl | 94.9% |
| CCC12OC(COc3ccccc3)CN1CCN2c1ccccc1 (stereo unspecified) | 99.1% [100 µM] |
| Cc1ccc(S(=O)(=O)CCCl)cc1 | 102% |
| CC(C)c1ccccc1NC(=O)N1CCC(C(C)C)CC1 | 102% |
| COc1ccc(C2CC(c3ccccc3)=Nc3ccccc3S2)cc1 (stereo unspecified) | 102% |
| NC(CO)(CO)c1ccccc1 | 95.5% |
| C=CC(=O)OC1CCC(C(C)(C)CC)CC1 (stereo unspecified) | 101% |
| Cc1[nH]n(-c2ccccc2)c(=O)c1C=NC(=S)C(N)=S | 92.1% |

| Structure (SMILES) | growth |
| --- | --- |
| COc1cccc2c1Cc1ccccc1-2 | 103% |
| NC(=O)N1CCOCC1 | 113% |
| CCC(=O)Oc1ccc2ccccc2c1 | 81% |
| C=CCN1CCCC1=O | 109% |
| O=C(O)c1cccc(-n2ncc(Cl)c(Cl)c2=O)c1 | 98.3% |
| Cc1ccc(OC(=O)c2ccccc2)cc1 | 141% |
| O=Cc1c(O)c2ccccc2[nH]c1=O | 106% |
| CC(=O)c1ccc(C)cc1 | 94.9% |
| N#Cc1ccc2nc[nH]c2c1 | 100% |
| CC(=O)[C@@]1(O)CC[C@H]2[C@@H]3CC[C@@H]4CC(=O)CC[C@]4(C)[C@H]3[C@@H](O)C[C@@]21C | 101% |
| COC(=O)Cc1cc(COC(C)=O)ccc1C | 112% |
| c1ccc(-c2ccc3ccccc3c2)cc1 | 84.5% |
| C=CCC(OC(C)=O)c1ccc(C(C)C)cc1 (stereo unspecified) | 109% |
| C=C(OC(C)=O)c1ccccc1 | 90.7% |
| Nc1cccc2cccc(O)c12 | 82.1% |
| CC(=O)c1cccs1 | 99.2% |
| CSCCC(NC(=O)C(Cl)Cl)C(=O)O (stereo unspecified) | 97.8% |
| O=C(O)CSCC(=O)Nc1cc(C(F)(F)F)ccc1Cl | 101% |
| CCCCNC(=O)c1ccc(OCC)cc1 | 101% |

The compounds below were run on NCI/ADR-RES ovarian in the same assay as above. Conditions: 10 µM unless noted.

| Structure (SMILES) | growth |
| --- | --- |
| O=C(OCC1CCCO1)c1ccc([N+](=O)[O-])cc1 (stereo unspecified) | 103% |
| Cc1ccc(NC(=O)c2ccccc2Cl)cc1 | 111% |
| C/C(O)=C(/C=N\C(=S)Nc1ccc(S(=O)(=O)Nc2nccs2)cc1)C(=O)Nc1ccccc1C | 105% |
| NC(=S)N/N=C/c1ccc(Cl)cc1 | 100% |
| Oc1ccc(CCC2CCNc3ccccc32)cc1 (stereo unspecified) | 74.7% |
| O=C(NC1CCCCC1)c1ccc(Cl)cc1 | 101% |
| CCOC(=O)CO | 109% |
| CC(c1ccccc1)N(C)C (stereo unspecified) | 105% |
| CC(CCC#N)(CCC#N)C(=O)c1ccccc1 | 106% |
| Cc1ccc2nc(-c3ccc(N=Cc4ccccc4O)cc3)sc2c1 | 77.7% |
| Nc1cc2ccccc2c(O)c1O | 55.3% |
| CCOc1ccccc1NC(=O)CCl | 106% |
| CCC12OC(COc3ccccc3)CN1CCN2c1ccccc1 (stereo unspecified) | 100% [100 µM] |
| Cc1ccc(S(=O)(=O)CCCl)cc1 | 105% |
| CC(C)c1ccccc1NC(=O)N1CCC(C(C)C)CC1 | 111% |
| COc1ccc(C2CC(c3ccccc3)=Nc3ccccc3S2)cc1 (stereo unspecified) | 94.7% |
| NC(CO)(CO)c1ccccc1 | 111% |
| C=CC(=O)OC1CCC(C(C)(C)CC)CC1 (stereo unspecified) | 105% |
| Cc1[nH]n(-c2ccccc2)c(=O)c1C=NC(=S)C(N)=S | 101% |

| Structure (SMILES) | growth |
| --- | --- |
| COc1cccc2c1Cc1ccccc1-2 | 98.6% |
| NC(=O)N1CCOCC1 | 113% |
| CCC(=O)Oc1ccc2ccccc2c1 | 96.8% |
| C=CCN1CCCC1=O | 110% |
| O=C(O)c1cccc(-n2ncc(Cl)c(Cl)c2=O)c1 | 110% |
| Cc1ccc(OC(=O)c2ccccc2)cc1 | 113% |
| O=Cc1c(O)c2ccccc2[nH]c1=O | 104% |
| CC(=O)c1ccc(C)cc1 | 106% |
| N#Cc1ccc2nc[nH]c2c1 | 110% |
| CC(=O)[C@@]1(O)CC[C@H]2[C@@H]3CC[C@@H]4CC(=O)CC[C@]4(C)[C@H]3[C@@H](O)C[C@@]21C | 103% |
| COC(=O)Cc1cc(COC(C)=O)ccc1C | 107% |
| c1ccc(-c2ccc3ccccc3c2)cc1 | 105% |
| C=CCC(OC(C)=O)c1ccc(C(C)C)cc1 (stereo unspecified) | 107% |
| C=C(OC(C)=O)c1ccccc1 | 109% |
| Nc1cccc2cccc(O)c12 | 95.5% |
| CC(=O)c1cccs1 | 95.6% |
| CSCCC(NC(=O)C(Cl)Cl)C(=O)O (stereo unspecified) | 106% |
| O=C(O)CSCC(=O)Nc1cc(C(F)(F)F)ccc1Cl | 117% |
| CCCCNC(=O)c1ccc(OCC)cc1 | 100% |
